“And” between values parts separate entries of the source, which are not always exact repeats. Equal values may be shown once. Inconclusive results are not listed. More than one record can exist for a structure, and the calls need not agree. A number with no mark means an inactive call. The source made the active and inactive calls. The call rests on the fitted dose curve; in most records, active means well fitted inhibition curve with a large enough effect; inconclusive means small, poorly fitted or top-dose-only effect; inactive means flat fitted curve, though single readings scatter.

The subject of one assay is CRL-7250. Description: Cytotoxic Profiling of Annotated Libraries Using Quantitative High-Throughput Screening (AID 1296008). Further: potency means the concentration at half of the fitted maximal effect. On max response: on the % scale 0 is the no-effect control and ±100 the full control effect. The note with it: Five cell lines viability, CellTiter-Glo ATP luminescence, 48-72 h; max response: hits give low values. In a few lines: (§1)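 Compounds were pin-transferred onto cells and incubated 48 or 72 hr at 37 degree Celsius, 95% humidity. CellTiter-Glo was added, plates sat 10 min at room temperature, then ATP-coupled luminescence was imaged as the viability read-out.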
A general note: Cellular ATP, detected with luciferase, serves as a proxy for viable cell number.

Assay [1] has as its system HaCat. The assay is described as above. The note with it: Five cell lines viability, CellTiter-Glo ATP luminescence, 48-72 h; max response: hits give low values. The procedure, abridged:
as §1

For another assay, the system named is KB-3-1. The assay is described as above. The note with it: Five cell lines viability, CellTiter-Glo ATP luminescence, 48-72 h; max response: hits give low values. The procedure, abridged:
as §1

A further assay relates to NIH3T3. The description is as above. The note with it: Five cell lines viability, CellTiter-Glo ATP luminescence, 48-72 h; max response: hits give low values. In a few lines:
as §1

The subject of assay [2] is HACAT. Nature of the assay: qHTS assay to identify novel small-molecules to repurpose for Merkel cell carcinoma treatment (AID 1296009). As to conditions: MCC and control cell lines, CellTiter-Glo viability, 72 h; at 44.8 µM (top of the series) unless noted. In a few lines:
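Viability readout: ATP luminescence (CellTiter-Glo) after 72 hr drug exposure at 37 degree celsius. Dose-response format was 8 points for NPC and 11 points for MIPE; data normalized to in-plate controls.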
A general note: Quantitative high-throughput screening tests each substance at several concentrations.

Another assay deals with TAB109. Description: qHTS profiling for inhibitors of Plasmodium falciparum proliferation (AID 504749).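 Further: 0% = DMSO vehicle and full inhibition = artemisinin control.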 The note with it: P. falciparum in erythrocytes, SYBR Green DNA, 72 h; series mostly up to 28.7 µM. The procedure, abridged: (§2)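 Quantitative HTS: compounds pinned into medium, infected erythrocytes added (0.3% parasitemia, 2.5% hematocrit), 72 h culture at 37 C under 5% CO2. Saponin/Triton lysis with SYBR Green I, overnight RT, then fluorescence read.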

The subject of another assay is TAB113. The assay is described as above. As to conditions: P. falciparum in erythrocytes, SYBR Green DNA, 72 h; series mostly up to 28.7 µM. In a few lines: as §2
A further assay relates to TAB165. The description is as above. As to conditions: P. falciparum in erythrocytes, SYBR Green DNA, 72 h; series mostly up to 28.7 µM. In a few lines:
as §2

The subject of another assay is HEK293. Nature of the assay: Cytotoxic Profiling of Annotated Libraries Using Quantitative High-Throughput Screening (AID 1296008). Further: potency means the concentration at half of the fitted maximal effect. On max response: on the % scale 0 is the no-effect control and ±100 the full control effect. The note with it: Five cell lines viability, CellTiter-Glo ATP luminescence, 48-72 h; max response: hits give low values. The procedure, abridged: as §1
Further: nearly all actives have a fitted effect of over 60% in size.

In the case of `COC1CCC(C(=O)c2ccc3nc4c(cc3c2)CCCO4)CC1` (stereo not drawn), the result in the assay with CRL-7250, with HaCat [1] and with HACAT [2] was inactive. The max response in the assay on KB-3-1 was -15.4%; in the assay on NIH3T3, -7.67%.

As to `CCCCCCOC(=O)N=C(N)c1ccc(NCc2nc3cc(C(=O)N(CCC(=O)OCC)c4ccccn4)ccc3n2C)cc1`, the max response is -14.3% in the assay on CRL-7250, 5.67% in the assay on KB-3-1 and 3.96% in the assay on NIH3T3. Further, the compound was called inactive with HaCat [1] and in the assay on HACAT [2].

As for `CCOC(=O)N1CCN([N+]([O-])=NOc2cc(ON=[N+]([O-])N3CCN(C(=O)OCC)CC3)c([N+](=O)[O-])cc2[N+](=O)[O-])CC1`, the compound was classed as inactive with CRL-7250, with HaCat [1], in the assay with KB-3-1, in the assay with NIH3T3 and with HACAT [2].

For the compound `Cc1ccc(C2=Nc3ccc(Cl)cc3OC2)cc1`, the result in the assay on CRL-7250, with HaCat [1] and in the assay with HACAT [2] was inactive. Moreover, the values for the max response with KB-3-1 and in the assay with NIH3T3 were 5.39% and -2.62%, respectively.

As for `C[C@@H]1CC=CC=CC=CC=C[C@@H](O[C@@H]2O[C@H](C)[C@@H](O)[C@H](N)[C@H]2O)C[C@@H]2O[C@](O)(C[C@@H](O)C[C@@H]3O[C@@H]3C=CC(=O)O1)C[C@H](O)[C@@H]2C(=O)O`, the max response was -2.36% in the assay on CRL-7250, -1.58% in the assay on HaCat [1] and 4.91% in the assay with NIH3T3.

Regarding `CCOC(=O)c1c(CSc2ccccc2)n(C)c2cc(Br)c(O)c(CN(C)C)c12`, the compound was classed as inactive in the assay with CRL-7250, in the assay on HaCat [1] and in the assay with HACAT [2]. In addition, the values for the max response in the assay on KB-3-1 and with NIH3T3 were -17.1% and -4.48%, respectively.

Take `O=C(Nc1cccc(C(F)(F)F)c1)Nc1cc(S(=O)(=O)NC2CC2)ccc1-c1ccsc1`: the max response was -35.6% in the assay on CRL-7250, -22.2% with HaCat [1] and -27% with NIH3T3.

On to `CCCCC[C@H](O)C=C[C@H]1[C@H](O)CC(=O)[C@H]1CC=CCCCC(=O)O`, for which the results for the max response in the assay on CRL-7250 and in the assay with NIH3T3 were 2.95% and -18.8%, respectively. Further, the compound was called inactive in the assay on HaCat [1], in the assay on KB-3-1 and with HACAT [2].

Turning to `CN(C)CCOc1ccc(-c2nc(-c3ccc4c(c3)CCC4=NO)c(-c3ccncc3)[nH]2)cc1`, the compound was classed as inactive in the assay with CRL-7250, in the assay on HaCat [1] and in the assay on HACAT [2]. In addition, the max response with KB-3-1 was 2.27%; in the assay on NIH3T3, 1.65%.

As for `CCOC(=O)[C@@H](N)CCC(=O)N[C@@H](CSCc1ccccc1)C(=O)N[C@@H](C(=O)OCC)c1ccccc1`, the result with CRL-7250, with HaCat [1] and with HACAT [2] was inactive. The max response is -0.167% with KB-3-1 and 1.31% in the assay on NIH3T3.

As for `Cc1ccc(S(=O)(=O)OCC(=O)Nc2ccc(C(=O)O)c(O)c2)cc1`, the max response is -2.75% in the assay on CRL-7250 and -0.735% in the assay on NIH3T3. Also, the compound was classed as inactive with HaCat [1], in the assay with KB-3-1 and in the assay on HACAT [2].

With `C=C[C@@H]1CN2CCC1C[C@@H]2C(O)c1ccnc2ccc(OC)cc12` (stereo partly drawn), the outcome in the assay with CRL-7250, in the assay on HaCat [1] and in the assay with HACAT [2] was inactive. In addition, the values for the max response with KB-3-1 and in the assay with NIH3T3 were 7.83% and 0.497%, respectively.

Regarding `CCN1CCC(n2cc(CNc3cc(Cl)c4ncc(C#N)c(Nc5ccc(F)c(Cl)c5)c4c3)nn2)CC1`, the max response in the assay on CRL-7250 was -1.92% and -4.77%; in the assay with HaCat [1] it was -29.2% and -4.6%; in the assay on NIH3T3, 2.53%. The Potency with KB-3-1 was 18.4 µM (active). The compound was classed as inactive in the assay on NIH3T3.

For `COc1cc2c(cc1OC)CC(=O)N(CCCN(C)C[C@H]1Cc3cc(OC)c(OC)cc31)CC2`, the Potency result in the assay with TAB109, in the assay with TAB113 and in the assay with TAB165 was “inactive” in each case. The max response with CRL-7250 was 4.25%; in the assay with HaCat [1], -15.9%; with KB-3-1 it was 6.36%; with NIH3T3 it was -18.8%.

Turning to `C[C@]12CC[C@@H]3c4ccc(O)cc4CC[C@H]3[C@H]1[C@@H](O)[C@@H](O)[C@H]2O`, the max response with CRL-7250 is 0.316%. Also, the outcome in the assay on HaCat [1], in the assay on KB-3-1, in the assay with NIH3T3 and with HACAT [2] was inactive.

With `C[C@@H]1CCO[C@H]2Cn3cc(C(=O)NCc4ccc(F)cc4F)c(=O)c(O)c3C(=O)N12`, the compound was called inactive with CRL-7250, in the assay on HaCat [1] and in the assay with HACAT [2]. Further, the max response is -10.6% and -26.2% in the assay with KB-3-1; -1.73% in the assay with NIH3T3. Further, the Potency in the assay with NIH3T3 was 20.6 µM (active).

Consider `COc1ccc2c(c1)c(C1=C(c3c[nH]c4ccccc34)C(=O)NC1=O)cn2CCCN(C)C`, for which the result in the assay with CRL-7250, in the assay on HaCat [1] and in the assay on HACAT [2] was inactive. The figures for the max response in the assay with KB-3-1 and in the assay with NIH3T3 were -14.8% and 4.3%, respectively.

Turning to `Cc1cc2nc3c(=O)[nH]c(=O)nc-3n(CC(O)C(O)C(O)CO)c2cc1C` (stereo not drawn), the Potency entry with TAB109, with TAB113 and in the assay on TAB165 was “inactive” each time. The call in the assay on CRL-7250, in the assay on HaCat [1], in the assay on NIH3T3 and with HACAT [2] was inactive. In addition, the max response in the assay on KB-3-1 is 9.48%.

`O=C(O)c1ccc(O)c2ncc(N3CCOCC3)cc12`: the figures for the max response in the assay with HEK293 and in the assay with KB-3-1 were 4.93% and 3.25%, respectively. The compound was classed as inactive with HaCat [1] and with HACAT [2].

Regarding `CC(C)(C)c1nc(-c2cccc(NS(=O)(=O)c3c(F)cccc3F)c2F)c(-c2ccnc(N)n2)s1`, the max response in the assay with HEK293 was -10.3%; in the assay on HaCat [1], -2.38%; in the assay on KB-3-1, -15.7% and -13.9%; in the assay on NIH3T3 it was -11.1% and -2.7%.

As to `C#CCN(C)CC1=Cc2ccccc2Oc2ccccc21`, the max response was -16.4% with CRL-7250, -4.88% in the assay on KB-3-1 and -28.1% with NIH3T3.

For the compound `CN1CCN(c2cccc(Nc3nc4c(-c5ccc(S(C)(=O)=O)cc5)cccn4n3)c2)CC1`, the Potency in the assay on HEK293 was 9.2 µM (active); in the assay on HaCat [1] it was 14.8 µM (active) and 5.17 µM (active). Moreover, the outcome with KB-3-1 was inactive. Also, the max response with NIH3T3 was -10.8% and -33.2%.

Turning to `Cc1ccc2c(c1)C(=O)[C@]1(O)CCN(c3ccccc3)C1=N2`, the max response in the assay with HEK293 is -19.6%.

The record behind these values is PubChem BioAssay (NCATS).
